D1 potentiator: potentiators of human D1 dopamine receptor; HEK293 TREx D1 cells, calcium flux, dopamine EC20 potentiation; potentiation, % at 10 µM; 360,000 tested, 0.036% active; AID 504651; in the data active = potentiation above about 30%
Target sequence (P21728 whole entry, looked up): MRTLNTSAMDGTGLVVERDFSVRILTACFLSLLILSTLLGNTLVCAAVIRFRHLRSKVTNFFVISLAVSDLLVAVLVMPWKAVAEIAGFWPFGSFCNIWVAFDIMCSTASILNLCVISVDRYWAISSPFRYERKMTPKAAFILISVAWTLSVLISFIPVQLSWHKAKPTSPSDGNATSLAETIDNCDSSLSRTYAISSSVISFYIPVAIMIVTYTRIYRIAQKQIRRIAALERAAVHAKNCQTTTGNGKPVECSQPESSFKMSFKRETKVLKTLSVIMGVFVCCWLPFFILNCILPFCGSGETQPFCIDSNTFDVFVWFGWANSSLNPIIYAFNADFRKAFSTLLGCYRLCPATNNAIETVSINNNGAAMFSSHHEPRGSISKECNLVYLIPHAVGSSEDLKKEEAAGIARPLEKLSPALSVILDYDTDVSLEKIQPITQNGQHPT
D1 ag: activates the human D1 dopamine receptor. HEK293 T-REx D1 cells, calcium flux, agonist mode. activation, % at 2 µM. 360,000 tested, 1% active. AID 504660; in the data active = activation above about 30%
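Agonism was scored from calcium flux recorded over 180 s (1 read/s) after pintool compound addition, following a 10-cycle baseline. Cells were inducible force-coupled HEK293 TREx D1, plated overnight at 30 C and loaded with no-wash calcium dye.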
D1 antag: human D1 dopamine receptor antagonism | AID 504652 | 360,000 tested, 3.2% active | P21728 | HEK293 TREx D1 cells, calcium flux, dopamine EC80; active compounds read low | activity change, negative = inhibition, % at 10 µM; in the data active = activity change below about -30%
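Antagonism measured as reduced calcium response to an EC80 dopamine addition following 180 s compound pre-read; cells were inducible HEK293 Trex D1 plated overnight at 30 C, read kinetically at 1 cycle/sec.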
DRD3 agonist: agonists of human D3 dopamine receptor. 410,000 tested, 0.58% active. max activation, %. D3R DiscoveRx beta-arrestin cells, luminescence, 90 min. AID 652048; in the data active = max activation above about 30%
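Cells at 1500/well, incubated overnight, then treated with pinned compounds (dopamine as control) for 90 min at 37 degrees C. DiscoveRx reagent added for 30 - 60 minutes at room temperature; luminescence read.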
DRD3 antagonist: blocks the human D3 dopamine receptor; max response, negative = inhibition, %; D3R cells, DiscoveRx beta-arrestin luminescence, antagonist mode; active compounds read low; AID 652054; P35462; 360,000 tested, 2.5% active; in the data active = max response below about -50%; inconclusive = no clear call, values can overlap the other calls
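Cells plated overnight at 1500 cells/well, then exposed to library compounds with dopamine controls for 90 minutes at 37 degrees C. DiscoveRx reagent added for 30–60 minutes at room temperature; luminescence read, quantitative HTS format.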
Hits are given with their value; n = inactive; u = inconclusive; x = no result given; ! = not active in a repeat. A selection: hits, their analogues and other compounds. The true share with any hit is near 6.1%.

SMILES | D1 potentiator | D1 ag | D1 antag | DRD3 agonist | DRD3 antagonist
Cc1ccc(Cn2c(SCc3ccc(C(=O)N4CCCCC4)cc3)nc3ccncc32)cc1 | n | n | n | n | x
CCC(C)NC(=O)CC(NS(=O)(=O)c1ccc(Cl)cc1)c1ccco1 (stereo unspecified) | n | n | n | n | -53
CSCCC(c1nnnn1C(C)(C)C)N1CCN(C/C=C/c2ccccc2)CC1 (stereo unspecified) | x | x | x | n | -82.1
O=S(=O)(c1ccc(F)cc1)N1CCN(c2nc(-c3cccc(Br)c3)nc3ccccc23)CC1 | n | n | n | x | x
COc1ccc(-c2noc(CSc3nc(N)cc(=O)[nH]3)n2)cc1OC | n | n | n | n | x
Cc1nnc(NC(=O)NC(C)N2C(=O)C3C4C=CC(C4)C3C2=O)s1 (stereo unspecified) | n | n | n | n | n
Cc1ccc(CN2CCN(Cc3ccc4c(c3)OCCO4)CC2CCO)cc1 (stereo unspecified) | n | n | n | n | -55
CSc1cc2c(s1)c1cnn(Cc3ccccc3F)c(=O)c1n2C | 38.2 | n | n | x | x
Cc1cc(C)c2nc(N(Cc3cccnc3)C(=O)c3cccs3)sc2c1 | n | n | x | n | x
COc1ccc(CCNC(=O)c2ccc3c(c2)CCN3S(=O)(=O)c2ccc(Cl)cc2)cc1 | n | n | n | n | x
Cn1c(C(N)=O)cnc1Sc1ncc(C(F)(F)F)cc1Cl | n | n | -46.8 | n | n
Cc1ccc2nc(C3CCCN(C(=S)Nc4cccc(C)c4C)C3)[nH]c2c1 (stereo unspecified) | n | n | n | n | n
Cc1c(C(=O)NCc2ccccc2Cl)sc2nc3n(c(=O)c12)CCC3 | n | n | n | n | x
O/C=c1\ccc2cccc3nc(C(F)(F)F)nc1c23 | n | n | n | n | n
C(=C\c1ccccc1)/CN1CCN(C(c2ccnc3ccccc23)c2nnnn2C2CCCCC2)CC1 (stereo unspecified) | x | x | x | n | u
O=S1(=O)C=C[C@@H](COCc2ccccc2)N1Cc1ccc(Br)cc1 | x | x | x | n | -50.8
Cc1ccc(N2C(=O)C3C(C(=O)c4ccccc4)=NN(c4ccccc4)C3C2=O)cc1 (stereo unspecified) | n | 117.2 | n | n | n
COc1ccc(NC(=O)CN(C)S(=O)(=O)c2ccc3c(c2)CCCN3C(C)=O)cc1 | n | n | -42! | n | n
COc1ccc(-c2cc(C)no2)cc1S(=O)(=O)NCCCN1CCN(c2ccccc2)CC1 | n | n | -33.1 | n | -58.0
CCOC(=O)C1CCN(C(=O)c2nn(-c3ccc(C)cc3)c(=O)n(C)c2=O)CC1 | n | n | n | n | x
CCOC(=O)c1cc(-c2ccccc2)n(-c2cccc(C(=O)Nc3ccc(OCC)cc3)c2)c1C | n | n | n | n | x
COc1cc(CN2CCCC(C)C2)ccc1OCc1ccccc1 (stereo unspecified) | n | n | n | n | -62
Cc1ccc(C(OCC(O)CNCc2ccc(F)cc2)c2ccccc2)cc1 (stereo unspecified) | 31.4 | 66.5 | n | n | n
COCCCNCCOc1cc(C(C)C)ccc1C | n | n | n | n | -66.3
CCOc1ccc2[nH]c(=O)c(C(c3nnnn3C3CCCCC3)N3CCN(CC)CC3)cc2c1 (stereo unspecified) | n | n | n | n | n
SMILES | D1 potentiator | D1 ag | D1 antag | DRD3 agonist | DRD3 antagonist
COc1ccc(-c2[nH]c(-c3ccc(OC)c(OC)c3)nc2SCC(=O)Nc2ccccc2)cc1 | n | n | n | n | x
COc1ccc(OC)c(CNC(=O)C2CCN(S(=O)(=O)c3cn(C)cn3)CC2)c1 | n | n | n | n | x
COC(=O)c1[nH]c2ccccc2c1NC(=O)CN1CCC(C(N)=O)(N2CCCCC2)CC1 | n | n | n | n | -54
Cc1ccc(-n2nc3c(c2NC(=O)c2ccc4c(c2)OCO4)CS(=O)(=O)C3)cc1 | n | n | n | n | n
O=C(NCc1ccccc1Br)c1ccc(-n2cnc3cccnc32)cc1 | n | n | n | n | x
COc1cc(/C=C2\CCC(C3CCCC3)C2=O)cc(OC)c1OC (stereo unspecified) | n | n | n | n | n
COc1cccc(C(=O)C2CCCN(Cc3cccn3-c3ccccn3)C2)c1 (stereo unspecified) | n | n | -32 | n | n
COc1cc(NC(=O)c2cc(-c3cccnc3)nc3ccc(Br)cc23)cc(OC)c1 | n | n | n | 36 | n
CC(C)(C)c1cc(NC(=O)c2ccc(OC3CCCC3)cc2)no1 | n | n | n | 34.7 | n
Cc1c(Cl)cccc1NC(=O)CN1CCC(C(O)(c2ccccc2)c2ccccc2)CC1 | n | n | n | n | -62
CC(C)OC(=O)OCOP(=O)(CO[C@H](C)Cn1cnc2c(N)ncnc21)OCOC(=O)OC(C)C | x | x | x | n | x
NC(=O)CC(NC(=O)Cc1cccc2ccccc12)c1ccc(NCCc2ccc(F)cc2)c([N+](=O)[O-])c1 (stereo unspecified) | n | n | n | n | u
CCCCOc1ccc(C2C3CN(C(=O)OCC)CC=C3C(C#N)=C(N)C2(C#N)C#N)cc1OC (stereo unspecified) | n | n | n | n | n
CCN(CC)c1ccc2nc3c(=O)n(C)c(=O)n(C)c3nc2c1 | n | 144.5 | n | n | x
O=[N+]([O-])c1cc(Cl)ccc1N1CCCC1 | n | n | n | n | n
C=C(C)CCC(C)N1CCC(n2nccc2NC(=O)CCCc2ccccc2)CC1 (stereo unspecified) | n | n | n | n | -59.7
CCCS(=O)(=O)Nc1cc(-c2cn3ccc(C)cc3n2)ccc1C | 59 | n | n | n | x
Cc1nc(-c2ccccc2)c(-c2ccccc2)[nH]1 | n | n | n | n | -51
COc1ccc(CCNC(=O)CCc2c(C)nc3c(c(C)nn3-c3ccc(C)c(C)c3)c2C)cc1OC | n | n | n | n | x
CC(C)NC(=S)N/N=C/c1cc(Br)ccc1O | n | n | -58 | n | n
Cc1cc(F)c(F)c(C(=O)N2CCCCC2C)c1Cl (stereo unspecified) | n | n | -31.0 | n | n
CC1(C)Oc2ccc(C(=O)NC3CCCC3)cc2N(CC(=O)NC2CCCC2)C1=O | n | n | n | n | -76
COc1ccc(N(CC(=O)NCCOc2ccccc2)S(=O)(=O)c2ccc(C)cc2)cc1 | n | n | n | n | n
Cc1cc(=O)[nH]c2nnc(SCC(=O)Nc3ccc(F)cc3F)n12 | n | n | x | n | x
CN(Cc1ccccc1)C(=O)Nc1ccc2c(c1)N(C)C(=O)c1ccccc1S2 | n | n | n | n | x
SMILES | D1 potentiator | D1 ag | D1 antag | DRD3 agonist | DRD3 antagonist
COc1cc(Cl)c(C)cc1NC(=O)c1cnc2c(-c3cccc(C)c3)c(C)nn2c1C | n | n | n | n | x
CC(C)COc1ccc(C(=O)N2CCCCC2CCN2CCCCC2)cc1 (stereo unspecified) | n | n | n | n | x
COc1cc(C(=O)OCCCN(C)C)cc(OC)c1OC | n | n | -39 | n | n
C=CCC[C@@H](Cc1ccc(F)cc1)C(=O)OC[C@H](Cc1c[nH]c2ccccc12)NC(=O)[C@@H](CC=C)CC(=O)N[C@H](CO)Cc1ccccc1 | x | x | x | 31 | n
CCS(=O)(=O)c1ncc(Cl)c(C(=O)N(Cc2ccccc2)Cc2ccco2)n1 | n | n | n | n | x
CCc1ccccc1NC(=O)N1CCN(c2cc(-c3noc(C)n3)ccc2C)CC1 | n | n | n | n | x
Cc1cccc(CSc2cn(CC(=O)N3CCCC3)c3ccccc23)c1 | n | n | n | n | x
CC(=O)Nc1ccc(CN2CCN(C3CCCCC3)C(CCO)C2)cc1 (stereo unspecified) | n | 36 | n | n | n

Screens deposited in PubChem BioAssay by National Center for Advancing Translational Sciences (NCATS).
